# Results: publication PMC11062922 (Nature Chemical Biology, 2023)
# Like-named read-outs stand apart in the source and are kept apart here.
# Legend:
# Design in all cases: species or system human, MV4-11 + K-562 + COLO205 + SK-N-BE2 + OVCAR-8
# [1] = tested on: SIK3; details: read-out: apparent Kd, compound concentrations: 100 nM and 1000 nM (sheet 'Samples'), n = 1
# [2] = tested on: PIK3CD; details: read-out: apparent Kd, compound concentrations: 100 nM and 1000 nM (sheet 'Samples'), n = 1
# [3] = tested on: STK10; details: read-out: apparent Kd, n = 1
# [4] = tested on: CDK4; details: read-out: apparent Kd, n = 1
# [5] = tested on: LIMK1; details: read-out: apparent Kd, compound concentrations: 100 nM and 1000 nM (sheet 'Samples'), n = 1
# [6] = tested on: ERBB3; details: read-out: apparent Kd, compound concentrations: 100 nM and 1000 nM (sheet 'Samples'), n = 1
# [7] = tested on: MAP2K2; details: read-out: apparent Kd; compound concentrations: 100 nM and 1000 nM (sheet 'Samples'), CATDS: 6.4354786580358606E-2; n = 1
# [8] = tested on: MAPK10; details: read-out: apparent Kd, n = 1
# [9] = tested on: MAPK11; details: read-out: apparent Kd; compound concentrations:100 nM and 1000 nM (sheet 'Samples'); n = 1
# [10] = tested on: CDK7; details: read-out: apparent Kd, n = 1
# [11] = tested on: ERCC2; details: read-out: apparent Kd, n = 1
# [12] = tested on: NUAK1; details: read-out: apparent Kd, n = 1
# [13] = tested on: PRKAG1; details: read-out: apparent Kd; compound concentrations:100 nM and 1000 nM (sheet 'Samples'); n = 1
# [14] = tested on: EPHB3; details: read-out: apparent Kd; compound concentrations: 100 nM and 1000 nM (sheet 'Samples'), CATDS: 6.3203902610818402E-2; n = 1
# [15] = tested on: PKN3; details: read-out: apparent Kd, n = 1
# [16] = tested on: PIM2; details: read-out: apparent Kd; compound concentrations:100 nM and 1000 nM (sheet 'Samples'); n = 1
# [17] = tested on: AURKA; details: read-out: apparent Kd, compound concentrations: 100 nM and 1000 nM (sheet 'Samples'), n = 1
# [18] = tested on: BMPR1A; details: read-out: apparent Kd; compound concentrations: 100 nM and 1000 nM (sheet 'Samples'), CATDS: 4.5522705937236799E-2; n = 1
# [19] = compound concentrations:100 nM and 1000 nM (sheet 'Samples')
smiles,measurement,setting,value
Fc1cc(Cl)ccc1Nc1ccnc2cc(-c3ccc(CN4CCOCC4)o3)ccc12 [GW560109X],potency estimated from few doses,[1]; CATDS: 5.0355620048332002E-2,1910 nM
Cn1cc(-c2ccc3c(c2)CCN3C(=O)Cc2cc(F)cc(C(F)(F)F)c2)c2c(N)ncnc21 [GSK2635225A],potency estimated from few doses,[2]; CATDS: 0.457718684353002,139 nM
COc1cc2ncn(-c3cc(OCc4ccncc4)c(C(N)=O)s3)c2cc1OC [GSK336313A],potency estimated from few doses,[3]; [19],1930 nM
CC(C)c1nc(-c2cccc(NS(=O)(=O)c3c(F)cccc3F)c2)c(-c2ccnc(Nc3ccc(N4CCOCC4)nc3)n2)s1.Cl [GSK1723980B],potency estimated from few doses,"[4]; compound concentrations: 100 nM and 1000 nM (sheet 'Samples'), CATDS: 1.44710084593789E-2",1810 nM
same,potency estimated from few doses,[5]; CATDS: 8.5923205073472897E-2,36.9 nM
same,potency estimated from few doses,[1]; CATDS: 1.4935731096458E-2,1520 nM
N#Cc1cnc2cc(-c3cnc(CNCCN4CCOCC4)s3)ccc2c1Nc1ccc(Oc2ccccc2)cc1 [GW664114X],potency estimated from few doses,[6]; CATDS: 9.1270292154097404E-2,245 nM
same,potency estimated from few doses,[7],499 nM
CC(=O)N1CCN(c2ccc(Nc3nccc(-c4sc(C(C)C)nc4-c4cccc(NS(=O)(=O)c5ccccc5)c4)n3)cn2)CC1 [GSK1645872A],potency estimated from few doses,"[4]; compound concentrations: 100 nM and 1000 nM (sheet 'Samples'), CATDS: 2.3530905499939799E-2",1530 nM
same,potency estimated from few doses,[5]; CATDS: 9.09760903229518E-2,111 nM
COc1cc2ncn(-c3cc(OCc4cccs4)c(C(N)=O)s3)c2cc1OC [GSK312948A],potency estimated from few doses,[3]; [19],109 nM
CNc1nccc(-c2c(-c3ccc(F)cc3)ncn2C2CCN(C)CC2)n1 [SB-222903],potency estimated from few doses,[8]; [19],976 nM
same,potency estimated from few doses,[9],1080 nM
COc1cc2ncn(-c3cc(OCCCc4ccccc4)c(C(N)=O)s3)c2cc1OC [GSK205189A],potency estimated from few doses,[10]; [19],79.1 nM
same,potency estimated from few doses,[11]; [19],39.9 nM
same,potency estimated from few doses,[12]; [19],1770 nM
same,potency estimated from few doses,[13],1310 nM
Nc1ncc(-c2cn[nH]c2)c2scc(-c3ccc4c(c3)CCN4C(=O)Cc3ccccc3)c12 [GSK2593067A],potency estimated from few doses,[2]; CATDS: 0.15776824540953199,196 nM
CS(=O)(=O)Cc1ccc(Nc2nccc(-c3c(-c4cccc(NC(=O)c5c(F)cccc5F)c4)nn4ccccc34)n2)cc1 [GSK323543A],potency estimated from few doses,"[11]; compound concentrations: 100 nM and 1000 nM (sheet 'Samples'), CATDS: 6.1110797752593003E-2",1570 nM
Cc1ccc(O)cc1Nc1ccnc2ccc(C(C)(C)C)cc12 [GW856805X],potency estimated from few doses,[14],31.7 nM
CN(C)Cc1ccc(-c2ccc3c(Nc4ccc(Oc5ccccn5)cc4)ccnc3c2)o1 [GW567148X],potency estimated from few doses,"[10]; compound concentrations: 100 nM and 1000 nM (sheet 'Samples'), CATDS: 2.45792325734666E-2",573 nM
same,potency estimated from few doses,"[11]; compound concentrations: 100 nM and 1000 nM (sheet 'Samples'), CATDS: 2.5327932043398099E-2",534 nM
same,potency estimated from few doses,"[15]; compound concentrations: 100 nM and 1000 nM (sheet 'Samples'), CATDS: 1.7061922393971401E-2",1730 nM
Fc1ccc(-c2c(-c3ccncc3)[nH]c3nccnc23)cc1 [RO1155697-000],potency estimated from few doses,[8]; [19],869 nM
same,potency estimated from few doses,[16],1070 nM
same,potency estimated from few doses,[15]; [19],31.1 nM
CN1CCN(Cc2ccc(NC(=O)Nc3ccc(N(C)c4ccnc(Nc5ccc(CS(C)(=O)=O)cc5)n4)cc3)cc2)CC1.Cl [GW827654A],potency estimated from few doses,[17]; CATDS: 6.4898936627914502E-2,288 nM
N#Cc1cccc(Nc2nccc(-c3cnn4ncccc34)n2)c1 [GW778894X],potency estimated from few doses,[4]; [19],1830 nM
same,potency estimated from few doses,[10]; [19],373 nM
same,potency estimated from few doses,[11]; [19],780 nM
same,potency estimated from few doses,[12]; [19],792 nM
Cc1cc(O)cc(C)c1/C=C/c1cncc(-c2nn[nH]n2)c1.Cl [GW441806A],potency estimated from few doses,[18],1370 nM
same,potency estimated from few doses,[6]; CATDS: 9.8413353572783496E-2,174 nM
same,potency estimated from few doses,"[3]; compound concentrations: 100 nM and 1000 nM (sheet 'Samples'), CATDS: 4.0928454430712802E-2",2050 nM
CNC(=O)c1ccccc1Nc1nc(Nc2cccc(CS(C)(=O)=O)c2)ncc1C.O=CO [GSK1520489A],potency estimated from few doses,[17]; CATDS: 6.1882254370992797E-2,16.9 nM
same,potency estimated from few doses,"[8]; compound concentrations: 100 nM and 1000 nM (sheet 'Samples'), CATDS: 1.2611209241053301E-2",502 nM
same,potency estimated from few doses,"[12]; compound concentrations: 100 nM and 1000 nM (sheet 'Samples'), CATDS: 1.6678428283329098E-2",217 nM
same,potency estimated from few doses,"[3]; compound concentrations: 100 nM and 1000 nM (sheet 'Samples'), CATDS: 2.4296695352096099E-2",88.5 nM
